Measurements: PubChem BioAssay
Calls of active or inactive are those of the source.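 Rule for the calls, unless noted: active = inhibition at or above 50% at 10 µM; inactive = inhibition below 50%.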

How the values were obtained:
[1] = inhibitors of TNFa-induced NFkB p65 translocation, primary screen, imaging, HUVEC, MLSMR starter and 10KST1 sets (AID 438;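 active = inhibition above 20% together with a positive visual image hit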;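 note: compound added about 3h40 before a 20 min TNFalpha stimulation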;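 for inhibition: signal is the nuclear over cytoplasmic p65 intensity ratio per well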); details: HUVEC TNFa-induced p65 nuclear translocation; cell count: measured here: nuclei count (cytotoxicity indicator), at 2.08 µM; inhibition: at 2 µM, stronger effect = higher value, 0% TNFa-plus-vehicle, 100% no-TNFa wells
[2] = reduction of polyQ htt aggregates in cells – imaging, exon1htt(103Q)mCFP cells, high-content imaging, primary screen (AID 483;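 active = visual image review flags a hit and inhibition of aggregation exceeds 20%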;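 note: compound exposure lasted 3 days before fixation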;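 for nuclei count: percent of the per-plate median nuclei count of sample wells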); details: exon1htt(103Q)mCFP cell line, aggregate imaging, at 2 µM; inhibition of aggregation: stronger effect = higher value; nuclei count: measured here: cell count, toxicity
[3] = endothelial E-selectin expression blockers – imaging, HUVEC, immunofluorescence, MLSMR starter and 10KST1 sets, primary screen (AID 487;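 active = visually confirmed hit in the image check and inhibition above 20%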;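 for inhibition: signal is fraction of cell area covered by stained E-selectin grains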;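 for nuclei count: 100% = median nuclei count of all wells on the same plate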); details: HUVEC TNFalpha-induced E-selectin immunofluorescence imaging, at 2 µM; inhibition: stronger effect = higher value; nuclei count: measured here: cell number, toxicity
[4] = molecular target: Voltage-gated potassium channel subunit beta-2 (Rattus norvegicus) (UniProt P62483); assay: inhibitors of rat Kvbeta2 reductase activity – biochemical, NADPH fluorescence, primary screen (AID 622;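 active = fluorescence slope higher than the sample average by over 3 SD, cut at about -0.22 in these data, passing the limit was not always enough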;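 note: slope of raw intensity against log time taken from 70 to 1610 s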); details: recombinant KvBeta, 4-cyanobenzaldehyde reduction, at 10 µM, stronger effect = higher value
[5] = molecular target: Voltage-gated potassium channel subunit beta-2 (Rattus norvegicus) (UniProt P62483); assay: enhancers of rat Kvbeta2 NADPH turnover – biochemical, NADPH fluorescence, primary screen (AID 623;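 active = NADPH fluorescence slope more negative than the mean of all samples by about 3 SD, 99.7% confidence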;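 note: fluorescence intensity change per second fitted from 20 to 320 s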); details: Recombinant KvBeta, NADPH fluorescence decrease slope, 10 min; at 10 µM; stronger effect = lower value
[6] = molecular target: Alpha-2C adrenergic receptor (Homo sapiens) (UniProt P18825); assay: compounds altering alpha2C-coupled GIRK flux – cell-based, HEK293 alpha2C/GIRK1/2, thallium flux, primary screen (AID 624;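 active = fluorescence slope after compound addition differing from the mean of all screened samples at 99.7% confidence, in either direction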;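 note: slope of fluorescence ratio to pre-addition baseline per second over 15 to 24 s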); details: thallium flux BTC fluorescence, at 10 µM, actives lie on both sides
[7] = blockers of RIG-like receptor reporter activation – cell-based, Sendai virus stimulus, luciferase, 10K MLSCN set, TLR/RLR signaling modifier project, primary screen (AID 602276); details: HEK293 RL24 IRF3 luciferase reporter, at 10 µM, stronger effect = higher value;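 note: firefly luciferase from ISG56 promoter only with Renilla not read in this screen; 0% = Sendai virus plus DMSO and 100% = medium plus DMSO without virus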
[8] = TLR3 IRF3 reporter activation blockers – cell-based, poly I:C stimulus, luciferase, 10K MLSCN set, primary screen (AID 602277;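 active = inhibition of the reporter signal at or above 50%; inactive = inhibition below 50%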); details: HEK293-TLR3 RL24 IRF3 luciferase reporter, at 10 µM, stronger effect = higher value

Sequence of Alpha-2C adrenergic receptor (Homo sapiens) (P18825 whole entry, looked up): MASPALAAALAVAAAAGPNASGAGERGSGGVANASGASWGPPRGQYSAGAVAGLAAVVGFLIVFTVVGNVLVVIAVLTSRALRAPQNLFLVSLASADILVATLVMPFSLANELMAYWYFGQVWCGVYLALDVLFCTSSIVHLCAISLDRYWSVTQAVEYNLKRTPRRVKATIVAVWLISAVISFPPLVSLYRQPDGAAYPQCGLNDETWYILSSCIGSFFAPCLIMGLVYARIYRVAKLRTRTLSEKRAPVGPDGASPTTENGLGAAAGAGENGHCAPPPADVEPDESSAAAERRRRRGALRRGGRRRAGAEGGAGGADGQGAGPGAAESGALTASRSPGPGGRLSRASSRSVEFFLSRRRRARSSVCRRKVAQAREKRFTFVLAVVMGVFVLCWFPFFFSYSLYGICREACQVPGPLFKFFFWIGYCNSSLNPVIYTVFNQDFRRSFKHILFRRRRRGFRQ
Sequence of Voltage-gated potassium channel subunit beta-2 (Rattus norvegicus) (P62483 whole entry, looked up): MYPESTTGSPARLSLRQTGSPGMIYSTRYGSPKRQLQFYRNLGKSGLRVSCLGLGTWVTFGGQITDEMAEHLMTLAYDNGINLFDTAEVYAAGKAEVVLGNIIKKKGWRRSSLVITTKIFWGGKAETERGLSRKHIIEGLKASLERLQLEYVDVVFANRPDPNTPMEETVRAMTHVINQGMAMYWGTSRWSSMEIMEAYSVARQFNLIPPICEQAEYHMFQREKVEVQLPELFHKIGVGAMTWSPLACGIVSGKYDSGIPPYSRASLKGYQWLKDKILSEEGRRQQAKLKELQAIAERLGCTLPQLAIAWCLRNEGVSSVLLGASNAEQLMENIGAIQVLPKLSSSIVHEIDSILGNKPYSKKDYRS

| Compound | cell count [1] | inhibition [1] | inhibition of aggregation [2] | nuclei count [2] | inhibition [3] | nuclei count [3] | fluorescence slope [4] | NADPH fluorescence slope [5] | slope [6] | inhibition [7] | inhibition [8] |
| --- | --- | --- | --- | --- | --- | --- | --- | --- | --- | --- | --- |
| CCSc1ccccc1C(=O)NCc1ccc(S(N)(=O)=O)cc1 | 327 | 1.1% (inactive) | -5.9% (inactive) | 104% | -78.4% (inactive) | 120% | -0.435 (inactive) | -4.5e-05 (inactive) | 0.00523 (inactive) | 18.1% (inactive) | 16.5% (inactive) |
| COc1ccc(C(=O)NCc2nnc(SC)n2C2CCCCC2)cc1 | 591 | -2.4% (inactive) | -1.1% (inactive) | 96% | -35.7% (inactive) | 101% | -0.521 (inactive) | -3.9e-05 (inactive) | 0.00737 (inactive) | 18.8% (inactive) | 26% (inactive) |
| CCn1c(CSc2nnc(-c3cccnc3)n2-c2ccccc2C)nc2cc(C(=O)O)ccc21 | 463 | -13.1% (inactive) | 5.1% (inactive) | 101% | -22.2% (inactive) | 161% | -0.509 (inactive) | -0.000162 (inactive) | 0.00507 (inactive) | 2.24% (inactive) | 9.03% (inactive) |
| Cc1[nH]nc2c1C(C1CC=CCC1)C(C#N)=C(N)O2 (stereo not drawn) | 424 | 6.7% (inactive) | -6.7% (inactive) | 99.5% | -127% (inactive) | 117% | -0.459 (inactive) | 8.5e-06 (inactive) | 0.00356 (inactive) | -0.754% (inactive) | 40.2% (inactive) |
| Cc1ccccc1-c1nc(CN2CCC(C(=O)N3CCC(C(N)=O)CC3)CC2)c(C)o1 | 576 | 6.1% (inactive) | 1.2% (inactive) | 87.6% | 7.6% (inactive) | 87.8% | -0.548 (inactive) | -3.8e-05 (inactive) | 0.00557 (inactive) | 7.94% (inactive) | 40.4% (inactive) |
| CCc1cccc(NC(=O)CN(C)S(=O)(=O)c2cccc3nsnc23)c1 | 337 | -6.3% (inactive) | 7.8% (inactive) | 94% | -68.8% (inactive) | 120% | -0.35 (inactive) | -6.7e-05 (inactive) | 0.0056 (inactive) | 10.2% (inactive) | 8.03% (inactive) |
| CCN(CC)CCOC(=O)c1cccc(OC)c1 | 249 | 4.3% (inactive) | -8.4% (inactive) | 114% | 16.1% (inactive) | 98.7% | -0.638 (inactive) | -2.4e-05 (inactive) | 0.00412 (inactive) | 6.23% (inactive) | 14.4% (inactive) |
| O=C(c1cnc2n(c1=O)CCS2)N(C1CCCCC1)C1CCCCC1 | 649 | -6.9% (inactive) | 6.9% (inactive) | 97.5% | -47.3% (inactive) | 122% | -0.42 (inactive) | -4.8e-05 (inactive) | 0.00465 (inactive) | 11% (inactive) | 39.3% (inactive) |
| CC1=C(C(N)=O)C(c2ccccn2)n2nc(-c3ccccc3Cl)nc2N1 (stereo not drawn) | 588 | -5.4% (inactive) | -14.7% (inactive) | 104% | -11.6% (inactive) | 111% | -0.553 (inactive) | -3.1e-05 (inactive) | 0.0061 (inactive) | -2.04% (inactive) | 17.2% (inactive) |
| COc1cc(NC(=O)c2nccnc2C(=O)O)cc(OC)c1 | 856 | 1.2% (inactive) | -12.8% (inactive) | 81.8% | -30.5% (inactive) | 117% | -0.554 (inactive) | -2e-05 (inactive) | 0.00607 (inactive) | -3.73% (inactive) | 6.75% (inactive) |
| O=C(C1COc2ccccc2O1)N1CCCC1 (stereo not drawn) | 283 | -8.4% (inactive) | 32.8% (active) | 83.7% | -72.5% (inactive) | 99.2% | -0.332 (inactive) | 1.7e-05 (inactive) | 0.0093 (inactive) | -11.4% (inactive) | 3.67% (inactive) |
| Cc1ccc2c(c1)sc1ncc(NC(=O)c3ccccc3)c(=O)n12 | 324 | 2.1% (inactive) | -14.3% (inactive) | 100% | -27.5% (inactive) | 110% | -0.58 (inactive) | 6.2e-06 (inactive) | 0.0047 (inactive) | -16.1% (inactive) | -38.4% (inactive) |
| O=C(O)Cn1cc(C(=O)c2ccco2)c2ccccc21 | 316 | 16.3% (inactive) | 3.6% (inactive) | 108% | 30.1% (inactive) | 104% | -0.487 (inactive) | -1.2e-05 (inactive) | 0.00668 (inactive) | 0.251% (inactive) | 8.5% (inactive) |
| CCOC(=O)N1CCN(Cc2ccccc2F)CC1 | 485 | -3.8% (inactive) | 15.1% (inactive) | 91.4% | -26% (inactive) | 91.5% | -0.581 (inactive) | -2e-05 (inactive) | 0.00418 (inactive) | 12.5% (inactive) | 13.4% (inactive) |
| CC(CC(=O)NCc1ccccc1)C1CCCO1 (stereo not drawn) | 439 | -2% (inactive) | 20.9% (inactive) | 92.2% | -112% (inactive) | 114% | -0.463 (inactive) | -3.8e-06 (inactive) | 0.0065 (inactive) | -2.84% (inactive) | -9.76% (inactive) |
| CC1(C)CC(=O)C(C=Nc2ccncc2)=C(O)C1 | 463 | 4.9% (inactive) | 3.3% (inactive) | 103% | -42.3% (inactive) | 120% | -0.607 (inactive) | 5e-06 (inactive) | 0.00629 (inactive) | -2.33% (inactive) | 10.3% (inactive) |
| Cc1ccccc1OCc1nc2ccccc2c(=O)n1/N=C/c1ccco1 | 373 | -13.1% (inactive) | 4% (inactive) | 57.5% | -47.5% (inactive) | 85.3% | -0.46 (inactive) | -4.6e-05 (inactive) | 0.00374 (inactive) | -5.07% (inactive) | -33% (inactive) |
| O=C1c2ccccc2C(Nc2ccc3c(c2)OCCO3)N1Cc1ccco1 (stereo not drawn) | 548 | -2% (inactive) | 17.5% (inactive) | 102% | -106% (inactive) | 132% | -0.589 (inactive) | -2.3e-05 (inactive) | 0.00424 (inactive) | 12.3% (inactive) | 7.32% (inactive) |
| COc1ccccc1N1CCN(Cc2nnnn2CCc2ccccc2)CC1 | 497 | -3.1% (inactive) | 2% (inactive) | 99.9% | -42.8% (inactive) | 92% | -0.565 (inactive) | 8e-05 (inactive) | 0.00514 (inactive) | -6.87% (inactive) | 0.354% (inactive) |
| COCCN(CCOC)C(=O)c1sc2nc(-c3ccccc3)cn2c1C | 752 | -10.7% (inactive) | -5.6% (inactive) | 119% | -55.5% (inactive) | 127% | -0.39 (inactive) | -9.4e-06 (inactive) | 0.00336 (inactive) | 9.08% (inactive) | 7.03% (inactive) |
| O=C1c2ccccc2C(=O)N1CCN1CCCCC1 | 528 | 0.3% (inactive) | -9.5% (inactive) | 113% | -58.5% (inactive) | 117% | -0.327 (inactive) | -5e-05 (inactive) | 0.00644 (inactive) | -8.79% (inactive) | -2.11% (inactive) |
| O=C(CSc1nc2cc(Cl)ccc2s1)N1CCN(C(=O)c2ccco2)CC1 | 725 | 2.4% (inactive) | 15.7% (inactive) | 97.9% | -126% (inactive) | 141% | -0.482 (inactive) | -5.8e-05 (inactive) | 0.00555 (inactive) | 21.6% (inactive) | 27.6% (inactive) |
| CCn1cc(C(=O)NCc2ccccc2OC)c(=O)c2cc(S(=O)(=O)N(C)C)ccc21 | 665 | -5.5% (inactive) | 7.5% (inactive) | 74.5% | -39.5% (inactive) | 113% | -0.425 (inactive) | -4e-05 (inactive) | 0.00524 (inactive) | 13.2% (inactive) | 23.7% (inactive) |
| COCCn1nnnc1C(c1ccc(OC)cc1)N1CCN(c2ccccc2F)CC1 (stereo not drawn) | 476 | -1.9% (inactive) | -4.8% (inactive) | 131% | -30.1% (inactive) | 104% | -0.585 (inactive) | -9.6e-06 (inactive) | 0.00546 (inactive) | 14.5% (inactive) | 22.9% (inactive) |
| Cc1nc(C)c2c(c1C(F)(F)F)-c1ccccc1C2(F)F | 397 | 3.9% (inactive) | -0.1% (inactive) | 108% | -30.7% (inactive) | 107% | -0.454 (inactive) | -8.2e-06 (inactive) | 0.00655 (inactive) | -9.52% (inactive) | 98.9% (active) |
| COc1ccc(CCN2C(=O)CC(N3CCOCC3)C2=O)cc1 (stereo not drawn) | 665 | -1.8% (inactive) | -7.6% (inactive) | 100% | -57% (inactive) | 102% | -0.496 (inactive) | -6.6e-05 (inactive) | 0.00402 (inactive) | 4.57% (inactive) | -0.756% (inactive) |
| CCOC(=O)CSc1nc2ccccc2n1CC(=O)N1CCN(c2ccccc2)CC1 | 436 | 14.9% (inactive) | 7.6% (inactive) | 98% | 50.8% (inactive) | 99.5% | -0.569 (inactive) | 2.2e-05 (inactive) | 0.00504 (inactive) | -4.03% (inactive) | 1.41% (inactive) |
| Cc1sc2nc(SCC(=O)N3CCN(CCO)CC3)n(-c3ccccc3)c(=O)c2c1C | 397 | 7% (inactive) | -7.3% (inactive) | 111% | -55% (inactive) | 121% | -0.456 (inactive) | -4.5e-05 (inactive) | 0.00574 (inactive) | 16.8% (inactive) | 31% (inactive) |
